In PubChem BioAssay (NCI):
The panel holds about 83,000 compounds, 20% with a hit somewhere; the sample as a whole holds those more often.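 Step 1: grow cells in 96-well plates. Step 2: add test compound at a single concentration. Step 3: incubate 48 h. Step 4: record percent growth.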 Calls of active or inactive are those of the source. Rule for the calls: active = growth percent below 10; inactive = the rest.

Assays:
Assay in all cases: NCI-60 one-dose screen, 48 h (100 = growth as untreated, 0 = no growth, -100 = all killed)
Conditions in all cases: 10 µM unless noted
[1] = system: HCT-15 colon
[2] = system: HT29 colon
[3] = system: SNB-75 CNS
[4] = system: SNB-19 CNS
[5] = system: U251 CNS
[6] = system: PC-3 prostate
[7] = system: SK-MEL-5 melanoma
[8] = system: UACC-62 melanoma
[9] = system: LOX IMVI melanoma
[10] = system: SK-MEL-28 melanoma
[11] = system: SK-MEL-2 melanoma
[12] = system: EKVX NSCLC
[13] = system: SN12C renal
[14] = system: UO-31 renal
[15] = system: TK-10 renal
[16] = system: ACHN renal
[17] = system: CAKI-1 renal
[18] = system: A498 renal
[19] = system: CCRF-CEM leukemia
[20] = system: MOLT-4 leukemia

Measured: growth

O=C1c2c(c3c4ccc(Br)cc4oc3c3[nH]c4ccccc4c23)C(=O)N1O
active: [2] 8.99% | [3] 4.21% | [7] -71.8% | [8] -2.55% | [9] 6.55% | [10] -0.104%
inactive: [1] 19% | [4] 29.7% | [5] 22.8% | [6] 40.9% | [11] 20% | [12] 66.6% | [13] 14.5% | [14] 13.8% | [15] 121% | [16] 22.8% | [17] 29% | [18] 13.1% | [19] 11.4% | [20] 11.2%

O=C1c2cccnc2C(=O)c2c1c(C(=O)NCCn1ccnc1)c1ccccn21
active: [2] 7.18% | [6] 8.68% | [7] -97% | [8] -24.5% | [9] 6.67% | [13] 4.77% | [20] 1.95%
inactive: [1] 30.3% | [3] 37.3% | [4] 30.8% | [5] 13% | [10] 68.4% | [11] 26.6% | [12] 56.9% | [14] 61.3% | [15] 116% | [16] 31.5% | [17] 86.9% | [18] 57.3% | [19] 11.8%

C=CC(=O)NCc1ccc(Nc2nccc(-c3ccc(N4CCCC4)c(C#N)c3)n2)cc1
active: [2] 7.08% | [17] -1.86%
inactive: [1] 19.7% | [3] 20.3% | [4] 58.6% | [5] 38.1% | [6] 32.4% | [7] 35.7% | [8] 33.8% | [9] 47.2% | [10] 45.5% | [11] 35.8% | [12] 62.8% | [13] 41.3% | [14] 17.5% | [15] 37.3% | [16] 20.4% | [18] 54% | [19] 49.1% | [20] 20%

c1cc2[nH]ncc2cc1-c1nc2ccc3[nH]ncc3c2c2c1CCCC2
active: [1] 7.1% | [2] 4.84% | [3] -3.31% | [7] -56.1% | [8] 1.74% | [10] -0.43% | [11] -48.7% | [14] -0.203% | [15] 8.08% | [16] 9.47% | [17] 9.5% | [18] -1.43% | [19] 9.05% | [20] -6.76%
inactive: [4] 24.3% | [5] 15.7% | [6] 23.1% | [9] 16.2% | [12] 17.8% | [13] 20.6%

CCCCN1C(=O)/C(=c2\sc3n(c2=O)C2C(NN=3)N(CC)C(=O)N2CC)c2ccccc21 (centres undefined)
inactive: [4] 25% | [6] 20.7% | [7] 29.2% | [8] 18.9% | [9] 20.1% | [10] 48.1% | [11] 21.9% | [12] 52.1% | [13] 19.3% | [14] 18.4% | [15] 55.9% | [16] 23.9% | [17] 18.1% | [20] 11.1%
active: [1] 8.29% | [2] 0.704% | [3] -17.6% | [5] 5.8% | [18] -2.15% | [19] 7.34%

CN(C)CCCn1c2c(c3ncccc3c1=O)C(=O)c1ccccc1-2
inactive: [1] 28.6% | [2] 20.9% | [3] 79% | [4] 37.3% | [5] 29% | [6] 39% | [7] 30.7% | [8] 34.6% | [9] 19.1% | [10] 65% | [11] 81.8% | [12] 81.7% | [13] 34.7% | [14] 32% | [15] 52.3% | [16] 15.2% | [17] 52.7% | [18] 57.5% | [19] 50.4% | [20] 17.3%

Cn1cc(-c2csc(-c3c[nH]c4ccc(Br)cc34)n2)c2cnccc21
active: [1] -78.9% | [2] -70% | [3] -95.8% | [4] -85.5% | [5] -85.8% | [6] -79.5% | [7] -67.7% | [8] -90.6% | [9] -92.7% | [10] -93.6% | [11] -65.7% | [12] -78.3% | [13] -87.2% | [14] -96.3% | [15] -83.9% | [16] -98.6% | [17] -97% | [18] -97.3% | [19] -39% | [20] -58.3%

Cc1nn(-c2ccccc2)c(Oc2ccccn2)c1-c1nc2ccccc2s1
active: [20] -49.2%
inactive: [1] 91.4% | [2] 92.6% | [3] 97% | [4] 100% | [5] 97.8% | [6] 91% | [7] 84.4% | [8] 91.4% | [9] 97.3% | [10] 106% | [11] 99.2% | [12] 90.4% | [13] 100% | [14] 88.2% | [15] 103% | [16] 98.3% | [17] 82.3% | [18] 106% | [19] 102%

O=C1Nc2ccccc2/C1=C\c1nc(-c2ccccc2F)n2ccccc12
active: [3] -68.2% | [5] -3.26% | [11] -6.84% | [14] -16.2% | [15] -6.87% | [16] -58.5% | [17] -13.9% | [18] -10.4%
inactive: [1] 42.3% | [2] 11.6% | [4] 45.8% | [6] 44.1% | [7] 37.8% | [8] 38.8% | [9] 13.6% | [10] 69.3% | [12] 47.6% | [13] 14.5% | [19] 79% | [20] 70.6%

O=C1N(Cc2ccccc2Cl)c2ccccc2C12NN=C(c1cccc(Cl)c1)S2 (centres undefined)
inactive: [2] 94.4% | [3] 16.7% | [4] 20.9% | [7] 14.5%
active: [1] 0.214% | [5] -30% | [6] -64.3% | [8] -44.3% | [9] -19.4% | [10] 7.1% | [11] -23.1% | [12] -31% | [13] -19.8% | [14] -58.3% | [15] -3.68% | [16] -47.1% | [17] -30.7% | [18] -85.9% | [19] 1.03% | [20] -18%

Cc1ccccc1NC(=O)c1sc2nc(C)c(C(=O)/C=C/c3ccccc3)cc2c1N
inactive: [6] 29% | [7] 17.7% | [10] 42% | [11] 34.8% | [12] 59.6% | [14] 19.7% | [15] 11.7% | [16] 33.3% | [17] 25.5% | [18] 29.3% | [20] 17.4%
active: [1] -1.44% | [2] -5.48% | [3] -7.36% | [4] 2.8% | [5] -35% | [8] 7.17% | [9] -85.9% | [13] 3.45% | [19] 8.43%

CN([O-])c1nc(N(C)[O-])nc(N2CCOCC2)n1.CN([O-])c1nc(N(C)[OH2+])nc(N2CCOCC2)n1.[Fe+3]
inactive: [1] 104% [100 µM] | [2] 102% [100 µM] | [3] 96.1% [100 µM] | [4] 108% [100 µM] | [5] 38.7% [100 µM] | [6] 65.9% [100 µM] | [7] 95.5% [100 µM] | [8] 81.6% [100 µM] | [9] 38.9% [100 µM] | [11] 84.9% [100 µM] | [12] 14.5% [100 µM] | [13] 99.9% [100 µM] | [14] 72.3% [100 µM] | [15] 110% [100 µM] | [16] 82.8% [100 µM] | [17] 85.8% [100 µM] | [18] 109% [100 µM] | [19] 11.7% [100 µM] | [20] 30.3% [100 µM]
active: [10] -26.4% [100 µM]

c1cnc2[nH]cc(-c3csc(-c4cn(CCCN5CCOCC5)c5ccccc45)n3)c2c1
inactive: [1] 14% | [3] 20.1% | [4] 56.8% | [5] 32.9% | [6] 19.6% | [7] 38% | [8] 65.5% | [9] 30.6% | [10] 65.3% | [11] 82.6% | [12] 47.9% | [13] 64.5% | [14] 23% | [15] 69.6% | [16] 32.8% | [17] 47.5% | [18] 53.9% | [20] 16.6%
active: [2] 7.69%
